From PubChem BioAssay (NCATS)
Results filed as inconclusive are left out. The source made the active and inactive calls. Calls follow the shape of the dose curve; as a rule, active = well fitted curve in the direction sought with a large enough effect; inconclusive = small, poorly fitted or top-dose-only effect, or another doubt; inactive = no such curve, though single readings can be large; an effect the other way counts as inactive or inconclusive.

Legend:
[1] = Quantitative High-Throughput drug screen in 47 multiple myeloma cell lines against the NCATS MIPE library collection: FR4_PLB cell viability assay (AID 1918924; also: nearly all actives have a fitted effect of over 35% in size); conditions: FR4_PLB myeloma cells viability, CellTiter-Glo ATP, 48 h; series mostly up to 45.8 µM
In short: (§1)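 Relative luminescence from CellTiter-Glo served as the viability signal, referenced to DMSO-treated (100%) and cell-free medium (0%) controls. Treatment lasted 48 hours at 37C with 500 cells per well.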

[2] = Quantitative High-Throughput drug screen in 47 multiple myeloma cell lines against the NCATS MIPE library collection: Delta47_JCRB cell viability assay (AID 1918925; also: nearly all actives have a fitted effect of over 45% in size); conditions: Delta47 myeloma viability, CellTiter-Glo ATP, 48 h; series mostly up to 45.8 µM
In short: as §1

[3] = Quantitative High-Throughput drug screen in 47 multiple myeloma cell lines against the NCATS MIPE library collection: AMO1_DSMZ cell viability assay (AID 1918927; also: nearly all actives have a fitted effect of over 30% in size); conditions: AMO1 myeloma cells viability, CellTiter-Glo ATP luminescence, 48 h; series mostly up to 45.8 µM
In short: as §1

[4] = Quantitative High-Throughput drug screen in 47 multiple myeloma cell lines against the NCATS MIPE library collection: ARP1_JJKsccF8 cell viability assay (AID 1918928; also: nearly all actives have a fitted effect of over 40% in size); conditions: ARP1 myeloma cells viability, CellTiter-Glo ATP, 48 h; series mostly up to 45.8 µM
In short: (§2)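 Cell viability inhibition in this qHTS is measured via ATP content (CellTiter-Glo) after 48 h drug exposure at 37 °C. Wells hold 500 cells; DMSO-treated wells define 100% and medium-only wells 0%.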

[5] = Quantitative High-Throughput drug screen in 47 multiple myeloma cell lines against the NCATS MIPE library collection: ARD_JJKsccE7 cell viability assay (AID 1918929); conditions: ARD myeloma cell line viability, CellTiter-Glo, 48 h; series mostly up to 45.8 µM
In short: as §1

[6] = Quantitative High-Throughput drug screen in 47 multiple myeloma cell lines against the NCATS MIPE library collection: KMM1_JCRB cell viability assay (AID 1918960); conditions: KMM1 myeloma viability, CellTiter-Glo ATP luminescence, 48 h; series mostly up to 45.8 µM; also: nearly all actives have a fitted effect of over 30% in size
In short: as §2

[7] = Quantitative High-Throughput drug screen in 47 multiple myeloma cell lines against the NCATS MIPE library collection: KHM11_PLB cell viability assay (AID 1918962); conditions: KHM11 myeloma cell viability, CellTiter-Glo ATP luminescence, 48 h; series mostly up to 45.8 µM; also: nearly all actives have a fitted effect of over 35% in size
In short: as §1

[8] = Quantitative High-Throughput drug screen in 47 multiple myeloma cell lines against the NCATS MIPE library collection: JIM3_ECACC cell viability assay (AID 1918963; also: nearly all actives have a fitted effect of over 35% in size); conditions: JIM3 myeloma viability, CellTiter-Glo ATP, 48 h; series mostly up to 45.8 µM
In short: as §1

[9] = Quantitative High-Throughput drug screen in 47 multiple myeloma cell lines against the NCATS MIPE library collection: JIM1_ECACC cell viability assay (AID 1918964); conditions: JIM1 myeloma viability, CellTiter-Glo ATP luminescence, 48 h; series mostly up to 45.8 µM
In short: as §1

[10] = Quantitative High-Throughput drug screen in 47 multiple myeloma cell lines against the NCATS MIPE library collection: INA6_PLB cell viability assay (AID 1918965; also: nearly all actives have a fitted effect of over 55% in size); conditions: INA6 myeloma viability, CellTiter-Glo ATP luminescence, 48 h; series mostly up to 45.8 µM
In short: as §1

[11] = Quantitative High-Throughput drug screen in 47 multiple myeloma cell lines against the NCATS MIPE library collection: JJN3_DSMZ cell viability assay (AID 1918966; also: nearly all actives have a fitted effect of over 50% in size); conditions: JJN3 myeloma cells viability, CellTiter-Glo ATP, 48 h; series mostly up to 45.8 µM
In short: as §1

[12] = Quantitative High-Throughput drug screen in 47 multiple myeloma cell lines against the NCATS MIPE library collection: Karpas25_ECACC cell viability assay (AID 1918968; also: nearly all actives have a fitted effect of over 35% in size); conditions: Karpas25 myeloma viability, CellTiter-Glo ATP, 48 h; series mostly up to 45.8 µM
In short: as §1

[13] = Quantitative High-Throughput drug screen in 47 multiple myeloma cell lines against the NCATS MIPE library collection: KMS27_JCRB cell viability assay (AID 1918970); conditions: KMS27 myeloma cells, CellTiter-Glo ATP viability, 48 h; viability (% of DMSO): at 45.8 µM (top of the series); also: nearly all actives have a fitted effect of over 30% in size
In short: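 KMS27_JCRB myeloma cells, 500 per well, exposed 48 h at 37 C, 5% CO2 to MIPE 4.0 compounds. Viability from ATP by CellTiter-Glo luminescence, normalized to DMSO (100%) and medium-only (0%) wells.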

[14] = Quantitative High-Throughput drug screen in 47 multiple myeloma cell lines against the NCATS MIPE library collection: KMS12BM_JCRB cell viability assay (AID 1918971); conditions: KMS12BM myeloma viability, CellTiter-Glo ATP, 48 h; series mostly up to 45.8 µM; also: nearly all actives have a fitted effect of over 35% in size
In short: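 CellTiter-Glo luminescence (ATP) after 48 h compound exposure, 37C/5% CO2; 500 cells/well; MIPE 4.0 approved/investigational drugs pinned in; DMSO = 100%, media only = 0% viability.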

[15] = Quantitative High-Throughput drug screen in 47 multiple myeloma cell lines against the NCATS MIPE library collection: KMS12PE_JCRB cell viability assay (AID 1918972); conditions: KMS12PE myeloma viability, CellTiter-Glo ATP, 48 h; series mostly up to 45.8 µM; also: nearly all actives have a fitted effect of over 30% in size
In short: as §1

[16] = Quantitative High-Throughput drug screen in 47 multiple myeloma cell lines against the NCATS MIPE library collection: Karpas620_DSMZ cell viability assay (AID 1918959); conditions: Karpas620 myeloma viability, CellTiter-Glo ATP luminescence, 48 h; series mostly up to 45.8 µM; also: nearly all actives have a fitted effect of over 30% in size
In short: as §1

[17] = Quantitative High-Throughput drug screen in 47 multiple myeloma cell lines against the NCATS MIPE library collection: Karpas417_ECACC cell viability assay (AID 1918961); conditions: Karpas417 myeloma viability, CellTiter-Glo ATP luminescence, 48 h; viability (% of DMSO): at 45.8 µM (top of the series)
In short: as §1

[18] = Quantitative High-Throughput drug screen in 47 multiple myeloma cell lines against the NCATS MIPE library collection: EJM_DSMZ cell viability assay (AID 1918926; also: nearly all actives have a fitted effect of over 30% in size); conditions: EJM myeloma cell viability, CellTiter-Glo ATP, 48 h; series mostly up to 45.8 µM
In short: as §1

[19] = Quantitative High-Throughput drug screen in 47 multiple myeloma cell lines against the NCATS MIPE library collection: H1112_PLB cell viability assay (AID 1918967; also: nearly all actives have a fitted effect of over 30% in size); conditions: H1112 myeloma cells viability, ATP luminescence, 48 h; series mostly up to 45.8 µM
In short: as §1
Potency is read from the fitted curve at half-maximal effect.

| SMILES | Potency [1] | Potency [2] | Potency [3] | Potency [4] | Potency [5] | Potency [6] | Potency [7] | Potency [8] | Potency [9] | Potency [10] | Potency [11] | Potency [12] | Potency [13] | Potency [14] | Potency [15] | Potency [16] | Potency [17] | Potency [18] | Potency [19] | viability (% of DMSO) [17] |
| --- | --- | --- | --- | --- | --- | --- | --- | --- | --- | --- | --- | --- | --- | --- | --- | --- | --- | --- | --- | --- |
| Cc1ccc(S(=O)(=O)Nc2nc3ccccc3nc2Nc2ccc3nsnc3c2)cc1 | 6.45 µM (active) | 0.575 µM (active) | 0.512 µM (active) | 7.24 µM (active) | 0.724 µM (active) | 0.911 µM (active) | 0.575 µM (active) | 1.82 µM (active) | 0.182 µM (active) | 1.29 µM (active) | 1.44 µM (active) | 0.645 µM (active) | 0.162 µM (active) | 11.5 µM (active) | 0.407 µM (active) | – | – | – | – | – |
| N#CC(=C1Nc2ccccc2S1)c1ccnc(OCc2ccc(CN3CCOCC3)cc2)n1 | 23.5 µM (active) | 7.43 µM (active) | 0.0332 µM (active) | 23.5 µM (active) | 0.105 µM (active) | 0.0743 µM (active) | – | 5.26 µM (active) | – | – | 2.09 µM (active) | 0.235 µM (active) | 0.0264 µM (active) | – | 0.059 µM (active) | 0.0264 µM (active) | 0.0059 µM (active) | – | – | – |
| O=c1[nH]c(=O)n([C@H]2C[C@@H](O)[C@@H](CO)O2)cc1I | inactive | inactive | – | inactive | – | – | – | – | inactive | – | inactive | inactive | inactive | inactive | 1.48 µM (active) | inactive | inactive | inactive | inactive | – |
| COc1ccc(-c2cc(=O)c3c(O)cc(O[C@@H]4O[C@H](CO[C@@H]5O[C@@H](C)[C@H](O)[C@@H](O)[C@@H]5O)[C@@H](O)[C@H](O)[C@@H]4O)cc3o2)cc1O | inactive | 14.8 µM (active) | inactive | inactive | inactive | inactive | – | 16.6 µM (active) | inactive | 26.4 µM (active) | – | 11.8 µM (active) | inactive | – | inactive | – | – | – | 13.2 µM (active) | – |
| CC(=O)O[C@]1(C(C)=O)CC[C@H]2[C@@H]3C=C(Cl)C4=CC(=O)[C@@H]5C[C@H]5[C@]4(C)[C@@H]3CC[C@@]21C | inactive | 8.33 µM (active) | 10.5 µM (active) | – | – | 18.7 µM (active) | – | 23.5 µM (active) | – | 14.8 µM (active) | – | 9.35 µM (active) | 18.7 µM (active) | – | – | – | – | 11.8 µM (active) | 9.35 µM (active) | 112% (active) |
| O=C(O)CCC=CCC[C@@H]1[C@H](N2CCCCC2)[C@@H](O)C[C@@H]1OCc1ccc(-c2ccccc2)cc1 | inactive | inactive | – | inactive | – | inactive | inactive | inactive | – | – | inactive | – | inactive | inactive | inactive | inactive | – | inactive | inactive | – |
